Laboratory results from PubChem BioAssay (NCI).
Compounds without any hit were thinned out: in the full panel of roughly 83,000, 20% have a hit.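 Cells were grown in 96-well plates and exposed to the test compound at a single concentration for 48 hours; results are reported as percent growth, with values below 10 considered active.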 A number with no mark means an inactive call. The source made the active and inactive calls.

Legend:
Experiment in all cases: NCI-60 one-dose screen, 48 h (100 = growth as untreated, 0 = no growth, -100 = all killed)
Conditions in all cases: 10 µM unless noted
RPMI-8226 leukemia = system: RPMI-8226 leukemia
OVCAR-8 ovarian = system: OVCAR-8 ovarian
OVCAR-5 ovarian = system: OVCAR-5 ovarian
OVCAR-4 ovarian = system: OVCAR-4 ovarian
SK-OV-3 ovarian = system: SK-OV-3 ovarian
IGROV1 ovarian = system: IGROV1 ovarian
OVCAR-3 ovarian = system: OVCAR-3 ovarian
HS 578T breast = system: HS 578T breast
NCI/ADR-RES ovarian = system: NCI/ADR-RES ovarian
T-47D breast = system: T-47D breast

SMILES	growth (RPMI-8226 leukemia)	growth (OVCAR-8 ovarian)	growth (OVCAR-5 ovarian)	growth (OVCAR-4 ovarian)	growth (SK-OV-3 ovarian)	growth (IGROV1 ovarian)	growth (OVCAR-3 ovarian)	growth (HS 578T breast)	growth (NCI/ADR-RES ovarian)	growth (T-47D breast)
c1ccc(CNc2nc(Nc3ccccc3)nc3ccccc23)cc1	45.4%	34.9%	72.8%	36.8%	3.4% (active)	63.2%	39.6%	44.4%	62.3%	77.4%
Brc1ccc(Nc2nc3ccccc3nc2Nc2ccc(Br)cc2)cc1	-12.3% (active)	-31.4% (active)	6.38% (active)	12.7%	-16.7% (active)	1.3% (active)	-55.4% (active)	-1.34% (active)	5.04% (active)	-4.85% (active)
CCCCCCc1cc2cc(-c3csc(/C=C/c4ccccc4)n3)c(=O)oc2cc1O	-1.82% (active)	20%	81.7%	36.8%	47%	37.2%	2.25% (active)	3.39% (active)	20.2%	5.5% (active)
O=C(NCCCN1CCC(N2CCCCC2)CC1)C1=Cc2cc(Br)ccc2OC1	30.3%	19%	77%	45.5%	86.4%	33.3%	48.6%	55.8%	38.9%	44.8%
COc1cc(/C=C/C(=O)c2c(C)nc3ccccc3c2/C=C/c2ccccc2)cc(OC)c1OC	-27.3% (active)	11.6%	7.55% (active)	40.8%	59.3%	2.87% (active)	-35.9% (active)	24.7%	8.09% (active)	13.3%
COc1ccc(C2c3ccc4ccccc4c3Oc3ncn(CCCn4ccnc4)c(=N)c32)cc1OC (stereo not drawn)	36.1%	67.8%	67.5%	58.9%	76.1%	72.8%	61.3%	83.9%	67.8%	72.4%
COc1cccc(/C=C/C(=O)c2c(C)nc3ccccc3c2/C=C/c2ccccc2)c1OC	6.11% (active)	21.6%	36.4%	46.3%	89.8%	20.9%	2.68% (active)	37.5%	10%	11.2%
Cn1c2c(c(=O)[nH]c1=O)NC1=C(C(=O)c3ccccc31)C1(C=C(O)c3ccccc31)N2 (stereo not drawn)	105%	107%	111%	71.3%	111%	95.5%	95.4%	110%	117%	108%
COc1c(B(O)O)cccc1-c1nc2ccc3[nH]ncc3c2c2c1C1CCC2C1 (stereo not drawn)	39.7%	59.9%	113%	115%	39.8%	76.1%	59%		78.8%	101%
CSc1nc2c(c(=O)n1C)N=C1c3ccccc3C(=O)C1C(c1ccccc1)N2 (stereo not drawn)	94.9%	77.7%	87.9%	72.6%	72.4%	30.4%	39.4%	71.8%	55.8%	61.9%
CCC(C)(C)C(=O)O[C@H]1C[C@@H](C)C=C2C=C[C@H](C)[C@H](CC[C@@H]3CC=CC(=O)O3)[C@H]21	-16.7% (active)	61.6%	142%	106%	115%	97.2%	51.2%	94.6%	90.6%	80.8%
CCOc1cccc(/C=N\Nc2nc(=O)cc(C(=O)OC)s2)c1O	57.6%	66.9%	92.9%	49.3%	95.6%	61.8%	29.7%		32.3%	37.8%
CCOc1ccccc1CN1CCc2nc3cc(C(C)(C)C)[nH]n3c(=O)c2C1	101%	103%	97.9%	101%	110%	99.5%	106%	100%	91.8%	98.6%
COc1ccc(OC)c(/C=C/C(=O)c2c(C)nc3ccccc3c2/C=C/c2ccccc2)c1	19.5%	40.5%	80%	59.3%	91%	52.6%	37.4%	68%	58.9%	30.6%
FC(F)(F)c1cccc(Nc2nc3ccccc3nc2Nc2cccc(C(F)(F)F)c2)c1	-30.9% (active)	-24.3% (active)	4.13% (active)	11.7%	32%	-58.2% (active)	-29.7% (active)	-4.37% (active)	77.9%	-61.7% (active)
CN1CCN(Cc2ccc(NC(=O)c3cncc(C#Cc4nc(N)nc5[nH]ncc45)c3)cc2C(F)(F)F)CC1	55.2%	100%	108%	88.8%	122%	109%	66.5%	99.1%	114%	93.5%
COc1ccc(Nc2cc(C)nc(NCc3ccccc3)n2)cc1	8.08% (active)	24.1%	62%	46.7%	92.5%	37.5%	6.99% (active)		77.8%	63%
COc1ccc(C2C3=C(COC3=O)N(CCO)c3cc4c(cc32)OCCO4)cc1 (stereo not drawn)	99.9%	84.6%	99.8%	98.8%	86.5%	80.7%	50.4%	71.6%	95.5%	80.4%
CN1CCN(Cc2ccc(C(=O)Nc3cncc(C#Cc4cnc(N)c5ccccc45)c3)cc2C(F)(F)F)CC1	-41.4% (active)	-17.8% (active)	-44% (active)	-44.5% (active)	35.2%	-47.4% (active)	-74.1% (active)	-35.4% (active)	-25.4% (active)	-10.5% (active)
CC(=O)SC1CC(=O)C=C2CCC3C4CCC(=O)OC4(C)CCC3C21C (stereo not drawn)	103%	98.9%	99.7%	122%	113%	147%	106%	114%	110%	122%
Cc1ccc2cc3c(N)c4c(C)ccc(C)c4nc3nc2c1	34.3%	34.2%	89.5%	72.9%	93.3%	75.8%	81.3%		72.7%	6.15% (active)

SMILES	growth (RPMI-8226 leukemia)	growth (OVCAR-8 ovarian)	growth (OVCAR-5 ovarian)	growth (OVCAR-4 ovarian)	growth (SK-OV-3 ovarian)	growth (IGROV1 ovarian)	growth (OVCAR-3 ovarian)	growth (HS 578T breast)	growth (NCI/ADR-RES ovarian)	growth (T-47D breast)
CCN1C(=O)N(CC)C2C1NN=c1s/c(=C3\C(=O)N(C(C)C)c4ccccc43)c(=O)n12 (stereo not drawn)	7.53% (active)	12.6%	54.2%	58.1%	29.7%	36.5%	5.56% (active)		7.06% (active)	68.1%
COc1c(B(O)O)cccc1-c1nc2ccc3n[nH]c(F)c3c2c2c1CCCC2	42.3%	72%	105%	96%	79%	80%	91%	43.9%	79.6%	106%
COc1ccc(-c2cc(=O)c3c(OC)c4ccoc4c(/C=C/C=O)c3o2)cc1	0.179% (active)	28.5%	77.1%	37.2%	84%	72.7%	18.3%	39.2%	33.5%	1.64% (active)
COc1ccc(-c2nc(-c3ccccc3)c(-c3ccccc3)[nH]2)cc1OC1CCCCC1	58.9%	86.7%	96.6%	74.2%	98.9%	102%	72.6%	91.2%	87.7%	82.6%
CC1=C(CC(=O)c2cccc([N+](=O)[O-])c2)C(=O)c2ccccc2C1=O	-7.18% (active)	9.43% (active)	37.5%	-89.2% (active)	30.5%	-61.1% (active)	-94% (active)	-20.6% (active)	30.9%	-10.2% (active)
COc1cc2c(cc1OC)C(=O)C(CC1CCN(C(=O)Nc3ccc(C)cc3)CC1)C2 (stereo not drawn)	111%	106%	86.9%	89.8%	98.5%	96.1%	100%	82.1%	99.6%	89.1%
CC(=O)c1ccc(Cc2ccc(C(C)=O)s2)s1	95.2%	107%	100%	96.5%	109%	96.1%	100%	109%	106%	96.7%
Cc1ccc2[nH]c(=O)cc(-n3nncc3Cn3c4ccccc4c4ccccc43)c2c1	109%	94.9%	104%	98.7%	91.4%	103%	101%	88.4%	99.5%	106%
CN(C)c1ccc(/C=C/c2ccnc3c(O)cccc23)cc1	1.91% (active)	8.43% (active)	35.5%	31.9%	24.7%	11.4%	29.7%	43%	19.5%	16.9%
COc1ccc(CCN2C(=O)/C(=C/c3ccc(C4Oc5ccccc5C5CC(c6cccc(OC)c6)=NN54)cc3)SC2=S)cc1 (stereo not drawn)	103%	102%	99.9%	98.9%	97.7%	104%	102%	101%	104%	100%
O=c1oc2ccc(Br)cc2c(=O)n1-c1ccc(I)cc1F	-28.3% (active)	10.4%	22%	15.2%	6.53% (active)	15.8%	5.31% (active)	0.536% (active)	9.96% (active)	-1.18% (active)
O=c1oc2ccc(F)cc2c(=O)n1-c1ccc(Br)cc1F	-22.3% (active)	8.64% (active)	21.8%	11.9%	-3.03% (active)	17%	5.94% (active)	-3.75% (active)	6.34% (active)	-12.3% (active)
CCOC(=O)c1cnc2ccc(Cl)cc2c1NCCCN(C)C	-3.54% (active)	-3.54% (active)	53.8%	-12.1% (active)	14.5%	-16.2% (active)	18.8%	33%	7.93% (active)	14.6%
COc1ccc(-n2c(C(O)c3ccccc3)n[nH]c2=S)cc1 (stereo not drawn)	93.3%	103%	93.4%	102%	101%	99.1%		111%	103%	97.7%
O=C(c1ccccc1)N(C(=S)NCCc1ccc(Cl)cc1)c1ccc(Cl)cc1	62.5%	41.1%	81.3%	88.8%	104%		27.7%	62.5%	101%	45.5%
O=c1oc2ccc(-c3ccc(F)cc3F)cc2c(=O)n1-c1cccc(C(F)(F)F)c1	-6.6% (active)	8.92% (active)	12.1%	19.2%	-9.56% (active)		7.84% (active)	8.28% (active)	7.17% (active)	-13.7% (active)
Cc1ccc(S(=O)c2ccc([N+](=O)[O-])c3nonc23)cc1 (stereo not drawn)	91.3%	99.7%	118%	101%	112%		94.5%	96.5%	114%	59.1%
Cc1nc(Nc2ccccn2)sc1C(=O)/C=C/c1ccc(Cl)cc1	12%	10.1%	38.7%	54%	26.9%	13.9%		18.5%	3.2% (active)	58.1%
COc1cc(C(=O)Nc2ccc(-c3nc4ccccc4[nH]3)cc2)cc(OC)c1OC	19.2%	27.1%	83.5%	61.6%	56.1%	46.8%		72.5%	52.5%	60%
Cn1nc(C(F)(F)F)c(-c2ccc(Cl)c(C(F)(F)F)c2)c1-c1ccc(OCc2ccc(Cl)cc2)cc1O	-17.9% (active)	7.41% (active)	53.4%	30.2%	20.6%	38.9%		22.8%	8.38% (active)	-0.38% (active)
